Rows were chosen to be rich in hits. Some 10% of all compounds tested hit in one or more screens of this group.
HPGD block: HPGD (human) dehydrogenase inhibition; purified HPGD, NADH fluorescence kinetic, PGE2 substrate; 150,000 tested, 4.3% active; Potency, µM, most hits filed as inhibitors; P15428; AID 894
Target sequence (P15428 whole entry, looked up): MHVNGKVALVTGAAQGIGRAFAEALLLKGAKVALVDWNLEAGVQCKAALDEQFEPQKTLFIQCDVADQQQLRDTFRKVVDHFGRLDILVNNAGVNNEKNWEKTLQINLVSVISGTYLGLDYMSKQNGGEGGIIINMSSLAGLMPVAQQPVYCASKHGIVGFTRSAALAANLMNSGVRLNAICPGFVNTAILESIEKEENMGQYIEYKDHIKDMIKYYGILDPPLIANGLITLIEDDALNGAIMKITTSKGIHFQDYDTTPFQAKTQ
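20 nM HPGD preincubated 15 min at room temperature with compound in 50 mM Tris-HCl pH 8, 0.01% Tween 20. Started with 1 mM NAD+ and 30 uM prostaglandin E2; NADH fluorescence (360/450 nm) read 5 times over 30-s intervals, last minus first.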
PNC assembly inh: inhibitors of perinucleolar compartment assembly; PC3M PTB-GFP, PNC prevalence imaging, 16 h; stronger effect = lower value; activity change (PNC), negative = inhibition, % at 10 µM; 140,000 tested, 3.1% active; AID 2417;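 active means readout at or below -70, meaning at least 70% loss of cells showing the perinucleolar compartment, a nuclear body marking cancer cells; inconclusive means readout between -30 and a set limit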
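PC3M cells stably expressing PTB-GFP, 750–1000 cells/well, treated 16 h at 37 °C with compound (23 nl of library stock), in duplicate. After paraformaldehyde fixation and Hoechst stain, imaged at 20x; PNC prevalence scored by image analysis.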
LMNA splice mod: changes lamin A minigene splicing in HeLa cells. HeLa LMNA splicing GFP/RFP minigene ratio, 48 h. Potency, µM (series often up to 46.1 µM), hits mostly inhibitors. 200,000 tested, 0.01% active; active means well fitted inhibition curve with a large enough effect in the signal ratio, with a control signal flat, not every such curve was filed as active; inconclusive means small, poorly fitted or top-dose-only effect, or effect the other way, or a change in a side signal; the % refers to the signal ratio
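S3 HeLa stable clones carrying a lamin A-EGFP splicing minigene plus DsRed2 were seeded at 600 cells/well in Opti-MEM with 2% FBS, pin-dosed and incubated 48 h at 37°C. Acumen cytometry (488 nm) gave the GFP/RFP total-intensity ratio.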
12-hLO inh: 12-hLO (ALOX12) enzyme inhibition; P18054; purified 12-hLO, xylenol orange hydroperoxide absorbance; Potency, µM (highest dose often 57.1 µM), hits mostly inhibitors; 150,000 tested, 0.12% active; AID 1452; active means well fitted inhibition curve with a large enough effect; inconclusive means small, poorly fitted or top-dose-only effect; further: nearly all actives have a fitted effect of over 55% in size
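Purified human 12hLO (150 nM), preincubated 15 min with compound, then 40 uM arachidonic acid for 30 min, room temperature, Hepes pH 7.0 with 0.01% Triton X-100. Hydroperoxide detected by ferrous iron/xylenol orange; 573/405 nm absorbance ratio gives reaction progress.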
ALDH1A1 inh: ALDH1A1 (human) enzyme inhibition. P00352. AID 1030. Potency, µM (doses to about 75.3 µM), hits mostly inhibitors. Purified ALDH1A1, NADH fluorescence, propionaldehyde substrate. 220,000 tested, 7.3% active
Numbers stand for hits; [ ] = remark or other dose. Unless noted, the call rests on the fitted dose curve; in most records, active means well fitted inhibition curve with a large enough effect (not every such curve was filed as active); inconclusive means small, poorly fitted or top-dose-only effect, or another doubt; inactive means no such curve, though single readings can be large or run the other way.

What do the screens show for `O[C@@H](c1cc(-c2ccc(Cl)cc2)nc2ccccc12)C1CCCCN1` (some centres undefined)?
HPGD block: inactive; ALDH1A1 inh: inactive[13.5 µM]

What do the screens show for `N#Cc1c(NCc2ccccc2)ccnc1NCc1cccnc1`?
HPGD block: 13µM; PNC assembly inh: -106; LMNA splice mod: inconclusive; 12-hLO inh: inactive; ALDH1A1 inh: inactive

Results for COc1cccc(C(C(=O)NCC2CCCO2)N(CC2CCCO2)C(=O)CN2C(=O)c3ccccc3S2(=O)=O)c1 (centres undefined) ?
LMNA splice mod: inactive; ALDH1A1 inh: 14µM

What do the screens show for `COc1cccc(CNS(=O)(=O)c2c(C(=O)N3CCC(C)CC3)c(C)n(C)c2C)c1`?
LMNA splice mod: inactive

What do the screens show for `O=C(O)CCc1ccc(-c2ccccc2)[nH]1`?
HPGD block: inactive; 12-hLO inh: inactive[11.4 µM]; ALDH1A1 inh: inactive[13.5 µM]

What do the screens show for `C=CCCCC`?
HPGD block: inactive; 12-hLO inh: inactive; ALDH1A1 inh: inactive

Results for CN(C)c1ccc(-c2nc3ccccn3c2/N=C/c2ccc(Br)cc2)cc1 ?
HPGD block: inactive; PNC assembly inh: -112; LMNA splice mod: inconclusive; 12-hLO inh: inactive; ALDH1A1 inh: inconclusive

Results for Cc1ncc(COP(=O)(O)O)c(C)c1O ?
HPGD block: inactive; 12-hLO inh: inactive[11.4 µM]; ALDH1A1 inh: inactive[13.5 µM]

What do the screens show for `Oc1ccccc1/C=N/Nc1nccnc1Cl`?
HPGD block: inactive; PNC assembly inh: -87.7; LMNA splice mod: inconclusive; 12-hLO inh: inactive; ALDH1A1 inh: inactive

Results for CCN(CC)S(=O)(=O)c1ccc(NC2c3ccccc3C(=O)N2CCN2CCOCC2)cc1 (centres undefined) ?
HPGD block: inactive; PNC assembly inh: inactive; LMNA splice mod: inactive; 12-hLO inh: inactive; ALDH1A1 inh: 0.2µM

How did Cc1ccccc1C(=O)Nc1ccc2c(C#N)c3nc4ccccc4nc3n2c1 do in these assays?
HPGD block: inactive; PNC assembly inh: inactive; LMNA splice mod: inconclusive; 12-hLO inh: inactive; ALDH1A1 inh: inconclusive

Results for COC(=O)c1ccc(Sc2ccc(C)cc2)c(N)c1 ?
HPGD block: inconclusive; PNC assembly inh: inconclusive; LMNA splice mod: inconclusive; 12-hLO inh: inactive; ALDH1A1 inh: inconclusive

Results for Oc1c(C(c2ccc(Cl)cc2)N2CCOCC2)sc2nc(-c3ccco3)nn12 (centres undefined) ?
LMNA splice mod: inactive

Results for COC(=O)c1ccc(NC(=O)c2cccc(OC)c2)cc1 ?
HPGD block: 28µM; PNC assembly inh: inactive; LMNA splice mod: inactive; 12-hLO inh: inactive; ALDH1A1 inh: inconclusive

What do the screens show for `CCOc1ccc(N(CC(=O)NCC2CCCO2)S(=O)(=O)c2ccc(SC)cc2)cc1` (centres undefined)?
HPGD block: inactive; PNC assembly inh: inconclusive; LMNA splice mod: inactive; 12-hLO inh: inactive; ALDH1A1 inh: 3.98µM

What do the screens show for `CCOC(=O)c1c(C)[nH]c(=S)c(C#N)c1-c1ccc(Cl)cc1`?
HPGD block: inactive; PNC assembly inh: -108; LMNA splice mod: inconclusive; 12-hLO inh: inactive; ALDH1A1 inh: inconclusive

Results for CCC(Oc1ccccc1)C(=O)Nc1nc2c(s1)C(=O)CC(C)(C)C2 (centres undefined) ?
HPGD block: inactive; PNC assembly inh: inactive; LMNA splice mod: inactive; 12-hLO inh: inactive; ALDH1A1 inh: 13µM

Results for O=C(NCc1ccc(F)cc1Cl)c1ccc(CSCc2ccccc2Cl)o1 ?
LMNA splice mod: inactive

What do the screens show for `Cc1cc(C)cc(SCc2noc(C(=O)NCC3CCCO3)c2C(=O)O)c1` (centres undefined)?
HPGD block: inactive; PNC assembly inh: inactive; LMNA splice mod: inactive[0.0737 µM]; 12-hLO inh: inactive; ALDH1A1 inh: inactive

What do the screens show for `Cc1cccc(CNc2ccnc(-c3ccc(C(=O)N(C)C)cc3)n2)c1`?
HPGD block: 8.9µM; LMNA splice mod: inconclusive; 12-hLO inh: inactive; ALDH1A1 inh: inconclusive

Results for COc1ccc(-c2nn3c(C4CCCCC4)nnc3s2)cc1OC ?
HPGD block: inconclusive; PNC assembly inh: inactive; LMNA splice mod: inactive; 12-hLO inh: inactive; ALDH1A1 inh: 13µM

Results for O=C(O)CCCc1ccc2ccccc2c1 ?
HPGD block: inactive; 12-hLO inh: inactive[11.4 µM]; ALDH1A1 inh: inactive[13.5 µM]

Bioassay records as filed in PubChem BioAssay.
